# Laboratory results as given in a collection of fitness landscapes (doi:10.1126/science.1257360).
# Over roughly 140,000 sequences, “enrichment ratio after two sorts for PhoP signalling” has its median near 0; the highest 2% begin near 11. Only a selection was taken, and the highest values are over-represented in it overall.
# B1: PhoQ; a variant is named by its letters at X, in order, P23837 (parent)
# chain: MKKLLRLFFPLSLRVRFLLATAAVVLVLSLAYGMVALIGYSVSFDKTTFRLLRGESNLFYTLAKWENNKLHVELPENIDKQSPTMTLIYDENGQLLWAQRDVPWLMKMIQPDWLKSNGFHEIEADVNDTSLLLSGDHSIQQQLQEVREDDDDAEMTHSVAVNVYPATSRMPKLTIVVVDTIPVELKSSYMVWSWFIYVLSANLLLVIPLLWVAAWWSLRPIEALAKEVRELEEHNRELLNPATTRELTSLVRNLNRLLKSERERYDKYRTTLTDLTHSLKTPLXXLQXXLRSLRSEKMSVSDAEPVMLEQISRISQQIGYYLHRASMRGGTLLSRELHPVAPLLDNLTSALNKVYQRKGVNISLDISPEISFVGEQNDFVEVMGNVLDNACKYCLEFVEISARQTDEHLYIVVEDDGPGIPLSKREVIFDRGQRVDTLRPGQGVGLAVAREITEQYEGKIVAGESMLGGARMEVIFGRQHSAPKDE
# Variants of: B1
# Test: enrichment ratio after two sorts for PhoP signalling (ratio (wild type AVST 3.29)); higher = more functional
# Settings: with PhoP (E. coli)
row,Variant,enrichment ratio
1,KSIL,≤ 0.25
2,SSMW,≤ 0.25
3,SSHF,≤ 0.25
4,SSMG,10.3
5,IRSG,≤ 0.25
6,FANW,≤ 0.25
7,HNPM,≤ 0.25
8,CVPS,≤ 0.25
9,FSNW,≤ 0.25
10,APGD,≤ 0.25
11,SFDK,≤ 0.25
12,MPYC,≤ 0.25
13,EQDL,≤ 0.25
14,SSME,16.6
15,KSIG,≤ 0.25
16,SSIG,11.5
17,KSIM,≤ 0.25
18,SCII,5.01
19,FSIM,11.9
20,STME,8.24
21,SDII,11.7
22,SYII,≤ 0.25
23,TSIG,≤ 0.25
24,FDIM,≤ 0.25
25,KSME,≤ 0.25
26,KAWR,≤ 0.25

row,Variant,enrichment ratio
1,KQKI,≤ 0.25
2,TDSI,8.92
3,PNEG,≤ 0.25
4,MIVG,≤ 0.25
5,NTPE,≤ 0.25
6,KFFD,≤ 0.25
7,PYGG,≤ 0.25
8,PMVC,≤ 0.25
9,SCVQ,3.12
10,ATVA,1.05
11,SEVQ,11.9
12,NEVQ,≤ 0.25
13,SQVQ,15.1
14,ATVQ,13.9
15,SLVQ,0.637
16,KYVQ,≤ 0.25
17,YTVQ,0.393
18,MEVQ,≤ 0.25
19,ATHP,≤ 0.25
20,STVQ,12
21,NQCF,≤ 0.25
22,KRSQ,≤ 0.25
23,WTEW,≤ 0.25
24,QAYY,10.3
25,WESK,≤ 0.25
26,QQNY,2.46

row,Variant,enrichment ratio
1,WMDF,≤ 0.25
2,ACYH,≤ 0.25
3,QTFW,≤ 0.25
4,QCNH,≤ 0.25
5,QCGH,24.2
6,QCTH,≤ 0.25
7,QCCA,≤ 0.25
8,QCDH,18.8
9,GYDH,≤ 0.25
10,EMTV,≤ 0.25
11,PVLS,≤ 0.25
12,KFLE,≤ 0.25
13,KSER,≤ 0.25
14,SYLC,0.631
15,QPLC,≤ 0.25
16,MSLC,11.7
17,FPLC,≤ 0.25
18,FSLC,12.4
19,SSLC,15.2
20,SILC,8.13
21,QGLC,15.9
22,FQLC,2.14
23,FFLC,≤ 0.25
24,MSTS,0.73
25,QFLC,≤ 0.25
26,EGVI,≤ 0.25

row,Variant,enrichment ratio
1,VVAR,≤ 0.25
2,WYHC,≤ 0.25
3,SWDN,≤ 0.25
4,MGQS,≤ 0.25
5,LWFG,≤ 0.25
6,HKKG,≤ 0.25
7,RSIL,≤ 0.25
8,YKDC,≤ 0.25
9,IGWW,≤ 0.25
10,PKQD,≤ 0.25
11,LTKR,≤ 0.25
12,HYAP,≤ 0.25
13,TSLC,18.4
14,KSLC,≤ 0.25
15,MMLC,≤ 0.25
16,PNER,≤ 0.25
17,RFQL,≤ 0.25
18,KYAF,≤ 0.25
19,SQAF,3.99
20,KKAF,≤ 0.25
21,AIAF,12.4
22,AKAF,5.84
23,SIAF,15.1
24,GPRN,≤ 0.25
25,NCRE,≤ 0.25
26,DCLW,≤ 0.25

row,Variant,enrichment ratio
1,PYCA,≤ 0.25
2,HYKI,≤ 0.25
3,YMVL,≤ 0.25
4,DVFV,≤ 0.25
5,GGCI,0.663
6,TGCS,13
7,GYCS,≤ 0.25
8,GGCS,13.1
9,RGCS,0.323
10,NGCS,≤ 0.25
11,MTCI,≤ 0.25
12,SLCL,11.2
13,TTCL,18.5
14,MTCL,12.8
15,LTCL,≤ 0.25
16,YTCL,5.77
17,GTCL,9.42
18,STCL,15.7
19,PLCL,≤ 0.25
20,WLCL,≤ 0.25
21,ITCL,≤ 0.25
22,MTRL,≤ 0.25
23,GTAR,≤ 0.25
24,FHNH,≤ 0.25
25,YRKS,≤ 0.25
26,GQTP,≤ 0.25

row,Variant,enrichment ratio
1,THVR,≤ 0.25
2,MGQG,≤ 0.25
3,EIWF,≤ 0.25
4,RYFG,≤ 0.25
5,GLNL,≤ 0.25
6,GLCL,13.5
7,GLEL,≤ 0.25
8,MTME,≤ 0.25
9,IMWI,≤ 0.25
10,RGST,≤ 0.25
11,AGST,14.8
12,NIST,≤ 0.25
13,ADST,≤ 0.25
14,NGST,≤ 0.25
15,AIST,6.85
16,KMST,≤ 0.25
17,SMST,13.1
18,TIST,12.7
19,SMNT,≤ 0.25
20,AHST,≤ 0.25
21,TGST,15.2
22,RSCK,≤ 0.25
23,DWGV,≤ 0.25
